From PubChem BioAssay (NCATS)
Inconclusive results are not listed. Where a call stands in place of a potency, no number is given. Unmarked numbers belong to inactive results. Calls of active or inactive are those of the source. Calls follow the shape of the dose curve; as a rule, active = well fitted curve in the direction sought with a large enough effect; inconclusive = small, poorly fitted or top-dose-only effect, or another doubt; inactive = no such curve, though single readings can be large; an effect the other way counts as inactive or inconclusive.

Legend:
[1] = target: Cytochrome P450 3A7 (Homo sapiens) (UniProt P24462); experiment: Cytochrome P450 family 3 subfamily A member 7 (CYP3A7) small molecule antagonists: luciferase biochemical qHTS assay (AID 1963596); also: nearly all actives have a fitted effect of over 40% in size; also: potency is read from the fitted curve at half-maximal effect
Summary of the method: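 P450-Glo luminescent assay: CYP3A7 enzyme converts a proluciferin substrate to luciferin, detected by luciferase reagent; light proportional to activity. Compounds in DMSO preincubated 10 min with enzyme-substrate mix at room temperature, then NADPH regeneration added for 1 h.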

[2] = Viability qHTS for spleen associated tyrosine kinase inhibitor (SYKi) naive MV4-11 cells (AID 1963823); also: nearly all actives have a fitted effect of over 40% in size; also: potency is read from the fitted curve at half-maximal effect
Summary of the method: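 Compounds were dispensed acoustically onto plates, MV4-11 cells (SYKi-naive) added at 500 per well, and plates incubated 72 hr at 37 C. CellTiter-Glo was added and luminescence measured after 10 min.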

[3] = Cellular viability qHTS for adrenocortical cancer (ACC) cell line SW-13 (AID 1963989); details: SW-13 ACC cells viability, CellTiter-Glo, 48 h; activity (max response): active compounds read low; also: nearly all actives have a fitted effect of over 65% in size; also: potency is read from the fitted curve at half-maximal effect;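 as to activity (max response): cells grown in serum-free medium with ITS supplement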
Summary of the method: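 Viability was read as CellTiter-Glo luminescence after 48 h compound treatment (up to 46 uM final) of SW-13 cells grown serum-free; titration curves were fit with a four-parameter logistic model to give IC50 and efficacy.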

[4] = Quantitative highthroughput screen to assess conditional lethalithy of NOMO1 cells grown in RPMI1640 with untreated serum (RPMI+s) (AID 1963876); also: nearly all actives have a fitted effect of over 35% in size
Summary of the method: (§1)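 Each medium arm—HPLM with 10% dialyzed FBS, or RPMI1640 with 5 mM glucose and 10% untreated or dialyzed FBS—was screened against an 11-point, 3-fold compound titration for 48 h at 37 °C, with CellTiter-Glo luminescence as endpoint.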

[5] = Quantitative highthroughput screen to assess conditional lethalithy of NOMO1 cells grown in Human Plasma-Like Medium with dialyzed fetal bovine serum (HPLM+ds) (AID 1963878); also: nearly all actives have a fitted effect of over 35% in size
Summary of the method: as §1

[6] = Quantitative highthroughput screen to assess conditional lethalithy of P12 Ichikawa cells grown in Human Plasma-Like Medium with dialyzed fetal bovine serum (HPLM+ds) (AID 1963879); details: Potency: viability; also: series mostly up to about 46 µM; nearly all actives have a fitted effect of over 35% in size
Summary of the method: as §1

[7] = Quantitative highthroughput screen to assess conditional lethalithy of P12 Ichikawa cells grown in RPMI1640 with dialyzed fetal bovine serum (RPMI+ds) (AID 1963880); details: Potency: P12-Ichikawa viability; also: potency is read from the fitted curve at half-maximal effect; nearly all actives have a fitted effect of over 35% in size
Summary of the method: as §1

[8] = Quantitative highthroughput screen to assess conditional lethalithy of SEM cells grown in RPMI1640 with unreated serum (RPMI+s) (AID 1963883)
Summary of the method: as §1

[9] = Cellular viability qHTS for adrenocortical cancer (ACC) cell line NCI-H295R (AID 1963990); also: nearly all actives have a fitted effect of over 60% in size
Summary of the method: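 CellTiter-Glo ATP luminescence, read 48 h after compound addition, measured viability of NCI-H295R adrenocortical cells grown serum-free with ITS. Final concentrations spanned up to 46 uM. Data normalized to DMSO and doxorubicin, fitted for IC50 and maximal response.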

Chain of Cytochrome P450 3A7 (Homo sapiens) (P24462 whole entry, looked up): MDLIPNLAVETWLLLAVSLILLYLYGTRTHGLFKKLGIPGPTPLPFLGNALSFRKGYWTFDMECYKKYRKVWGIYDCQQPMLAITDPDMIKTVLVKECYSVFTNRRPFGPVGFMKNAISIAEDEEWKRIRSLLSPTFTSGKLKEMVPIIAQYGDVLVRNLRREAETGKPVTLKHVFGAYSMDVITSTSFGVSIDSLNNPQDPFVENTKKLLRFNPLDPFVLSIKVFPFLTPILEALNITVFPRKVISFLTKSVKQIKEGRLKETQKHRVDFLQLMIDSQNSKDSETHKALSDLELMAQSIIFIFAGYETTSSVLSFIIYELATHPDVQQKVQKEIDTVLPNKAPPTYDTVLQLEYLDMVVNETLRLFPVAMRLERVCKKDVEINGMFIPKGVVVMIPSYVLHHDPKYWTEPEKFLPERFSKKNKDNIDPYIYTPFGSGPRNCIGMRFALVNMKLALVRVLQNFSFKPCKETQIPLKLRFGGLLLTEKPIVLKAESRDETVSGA

For `CCCCCCCCCCCC(=O)[O][Sn]([CH2]CCC)([CH2]CCC)[O]C(=O)CCCCCCCCCCC`, which Potency [1] is on record?
The Potency was 19.5 µM (active).

What about the Potency [2] of the same compound?
The Potency was “inactive”.

What about the activity (max response) [3] of the same compound?
The activity (max response) was 2.55%.

Which Potency [1] does the source give for `Cn1cc(-c2cnn3c(N)c(Br)c([C@@H]4CCCNC4)nc23)cn1` here?
The Potency was “inactive”.

And the Potency [2]?
Its Potency is 0.417 µM (active).

And the Potency [3]?
The Potency was 12.6 µM (active).

Which Potency [1] does the source give for `Cc1cnc(CNC(=O)c2c(=O)c3ccc(N4CCCN(C)CC4)nc3n3c2sc2ccccc23)cn1` here?
Its Potency is “inactive”.

What about the Potency [2] of the same compound?
Its Potency is 0.841 µM (active).

And the Potency [4]?
Its Potency is “inactive”.

And the Potency [5]?
Its Potency is “inactive”.

And the Potency [6]?
The Potency was “inactive”.

And the Potency [7]?
Its Potency is 10.2 µM (active).

What about the Potency [8] of the same compound?
Its Potency is 2.88 µM (active).

What does the source list for `CN(C)CCN(Cc1ccccc1)c1ccccn1`?
Potency [1]: 6.92 µM (active); Potency [2]: inactive; activity (max response) [3]: -3.06%

Which results are given for `O=C(O)c1ccc[n+]([O-])c1`?
Potency [1]: inactive; Potency [2]: inactive; Potency [9]: inactive

Which Potency [1] does the source give for `O=C(COCC(=O)N1CCN(C(c2ccccc2)c2ccccc2)CC1)Nc1ccc(Cl)cc1C(=O)O` here?
The Potency was “inactive”.

What about the Potency [2] of the same compound?
The Potency was “inactive”.

And the activity (max response) [3]?
Its activity (max response) is -10.1%.

And the Potency [9]?
The Potency was “inactive”.
